From PubChem BioAssay
For some assays here: Measured potencies and affinities stand elsewhere. Calls of active or inactive are those of the source. Unless noted, how the calls were made is not given here.

Key:
[1] = antimalarial activity against Dd2 strain (AID 2302;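 active means growth inhibition above 50% at the single 2 µM test dose, taken to imply half-maximal potency below 2 µM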;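 further: 0% = DMSO untreated growth and 100% = chloroquine plus artemisinin killed control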); conditions: P. falciparum Dd2 in RBCs, LDH growth readout, 72 h; at 2 µM; stronger effect = higher value
[2] = HepG2 cytotoxicity, primary screen, cytotoxicity control for P. falciparum antimalarial project, cell-based, ATP luminescence (AID 2303;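 active means inhibition above 50%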;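 further: 0% = DMSO wells and 100% = digitonin-killed cells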); conditions: HepG2 viability, 24-48 h, at 10 µM, stronger effect = higher value
[3] = biological target: L-lactate dehydrogenase (Plasmodium falciparum (isolate CDC / Honduras)) (UniProt Q27743); test: PfLDH activity inhibition – cell lysate, 3D7 strain, counter-screen for P. falciparum growth inhibition project (AID 2304);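 further: 0% = vehicle and 100% = reference inhibitor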; conditions: P. falciparum 3D7 crude extract, LDH APAD/NBT absorbance; at 2 µM; stronger effect = higher value
[4] = inhibition of 3D7 malaria parasite growth – strain 3D7 (AID 2306);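 further: 0% = DMSO wells and 100% = chloroquine plus artemisinin control wells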; conditions: P. falciparum 3D7 erythrocytic growth, LDH absorbance, 72 h; at 2 µM; stronger effect = higher value
[5] = biological target: Calcium-dependent protein kinase 1 (Plasmodium falciparum (isolate 3D7)) (UniProt P62344); test: PfCDPK1 kinase inhibitors, biochemical, TCAMS library (AID 1159585; cut-off not given, nearly all actives have IC50 up to about 0.98 µM;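 further: inhibitors leave more ATP so luminescence rises with inhibition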); conditions: recombinant PfCDPK1, Kinase-Glo ATP depletion luminescence
[6] = biological target: Plasmodium falciparum protein kinase 6 (PK6, PF3D7_1337100) (UniProt Q8IDW1); test: PfPK6 kinase inhibitors, biochemical, TCAMS library (AID 1159586); conditions: recombinant PfPK6, Kinase-Glo ATP depletion luminescence
[7] = biological target: Protein kinase 7 (PK7), Plasmodium falciparum 3D7 (PF3D7_0213400) (UniProt Q7YTF7); test: inhibition of Plasmodium PK7 catalytic activity – biochemical, TCAMS antimalarial set, Kinase-Glo luminescence (AID 1159587); conditions: recombinant PfPK7, Kinase-Glo ATP depletion luminescence
[8] = biological target: Calcium-dependent protein kinase 4 (Plasmodium falciparum (isolate 3D7)) (UniProt Q8IBS5); test: PfCDPK4 kinase inhibitors, biochemical, TCAMS library (AID 1159588; cut-off not given, nearly all actives have IC50 up to about 0.91 µM); conditions: recombinant PfCDPK4, Kinase-Glo ATP depletion luminescence
Chain of Calcium-dependent protein kinase 4 (Plasmodium falciparum (isolate 3D7)) (Q8IBS5 whole entry, looked up): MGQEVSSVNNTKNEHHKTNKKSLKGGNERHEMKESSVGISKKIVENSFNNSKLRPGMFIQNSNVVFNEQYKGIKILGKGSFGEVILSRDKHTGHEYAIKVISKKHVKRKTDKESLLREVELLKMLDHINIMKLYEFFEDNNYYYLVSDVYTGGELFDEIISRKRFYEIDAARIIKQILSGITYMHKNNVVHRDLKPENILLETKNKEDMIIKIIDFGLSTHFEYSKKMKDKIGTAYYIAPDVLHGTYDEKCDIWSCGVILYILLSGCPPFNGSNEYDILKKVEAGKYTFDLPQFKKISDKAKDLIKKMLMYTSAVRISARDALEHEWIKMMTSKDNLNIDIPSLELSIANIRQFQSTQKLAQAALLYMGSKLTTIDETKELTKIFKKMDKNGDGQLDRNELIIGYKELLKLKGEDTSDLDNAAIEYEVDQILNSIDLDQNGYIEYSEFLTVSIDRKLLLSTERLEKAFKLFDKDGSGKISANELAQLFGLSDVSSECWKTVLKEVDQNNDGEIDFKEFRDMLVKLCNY

Chain of Plasmodium falciparum protein kinase 6 (PK6, PF3D7_1337100) (Q8IDW1 1-305): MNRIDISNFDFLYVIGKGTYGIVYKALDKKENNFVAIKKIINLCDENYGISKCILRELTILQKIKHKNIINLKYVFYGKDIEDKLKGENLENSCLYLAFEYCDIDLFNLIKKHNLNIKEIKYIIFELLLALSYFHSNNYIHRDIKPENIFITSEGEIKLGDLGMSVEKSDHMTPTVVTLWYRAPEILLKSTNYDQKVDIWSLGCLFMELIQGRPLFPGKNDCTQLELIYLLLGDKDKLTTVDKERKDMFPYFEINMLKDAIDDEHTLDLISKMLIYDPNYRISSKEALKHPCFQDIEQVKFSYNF
Chain of Calcium-dependent protein kinase 1 (Plasmodium falciparum (isolate 3D7)) (P62344 whole entry, looked up): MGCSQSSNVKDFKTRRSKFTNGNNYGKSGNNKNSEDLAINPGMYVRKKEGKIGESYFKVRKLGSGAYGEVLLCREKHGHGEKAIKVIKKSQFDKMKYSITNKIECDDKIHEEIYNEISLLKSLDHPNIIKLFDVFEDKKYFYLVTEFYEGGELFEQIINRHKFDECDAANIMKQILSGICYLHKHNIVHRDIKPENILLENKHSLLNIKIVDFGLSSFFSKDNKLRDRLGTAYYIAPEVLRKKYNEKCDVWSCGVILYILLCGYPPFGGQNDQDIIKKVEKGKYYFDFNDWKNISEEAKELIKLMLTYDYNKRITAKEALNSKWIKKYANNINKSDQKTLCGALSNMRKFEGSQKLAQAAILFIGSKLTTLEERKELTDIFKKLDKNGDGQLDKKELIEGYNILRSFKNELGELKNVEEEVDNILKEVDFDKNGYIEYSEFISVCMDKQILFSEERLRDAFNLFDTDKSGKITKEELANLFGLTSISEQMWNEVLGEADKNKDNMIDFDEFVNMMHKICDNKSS
Chain of L-lactate dehydrogenase (Plasmodium falciparum (isolate CDC / Honduras)) (Q27743 whole entry, looked up): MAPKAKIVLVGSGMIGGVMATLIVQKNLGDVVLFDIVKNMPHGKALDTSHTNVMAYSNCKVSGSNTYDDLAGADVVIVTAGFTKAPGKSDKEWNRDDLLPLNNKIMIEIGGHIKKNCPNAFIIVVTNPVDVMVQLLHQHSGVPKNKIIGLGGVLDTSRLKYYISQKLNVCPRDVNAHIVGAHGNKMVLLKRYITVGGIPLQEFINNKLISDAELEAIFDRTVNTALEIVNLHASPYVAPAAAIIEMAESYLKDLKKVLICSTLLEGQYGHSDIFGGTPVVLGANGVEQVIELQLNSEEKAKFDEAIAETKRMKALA
Chain of Protein kinase 7 (PK7), Plasmodium falciparum 3D7 (PF3D7_0213400) (Q7YTF7 1-343): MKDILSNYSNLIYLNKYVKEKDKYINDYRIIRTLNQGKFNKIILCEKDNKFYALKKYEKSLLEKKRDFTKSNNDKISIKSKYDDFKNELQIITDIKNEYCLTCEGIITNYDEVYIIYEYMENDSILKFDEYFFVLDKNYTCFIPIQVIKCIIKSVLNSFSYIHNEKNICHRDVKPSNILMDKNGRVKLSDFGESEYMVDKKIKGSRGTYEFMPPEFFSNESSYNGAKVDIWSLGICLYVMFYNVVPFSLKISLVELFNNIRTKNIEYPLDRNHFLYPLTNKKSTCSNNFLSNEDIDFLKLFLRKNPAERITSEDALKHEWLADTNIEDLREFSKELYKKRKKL

O=C(c1ccc(F)c(F)c1)N1CCOC(CCN2CCC(c3ccccc3)CC2)(c2ccc(Cl)c(Cl)c2)C1 (stereo not given)
inactive: inhibition [3] 2% | outcome [5] | outcome [6] | outcome [7] | outcome [8]
active: growth inhibition [1] 75% | inhibition [2] 51% | growth inhibition [4] 89%

O=C(NCc1ccco1)c1ccc(CN2CCN(C(c3ccccc3)c3ccccc3)CC2)cc1
active: growth inhibition [1] 92% | growth inhibition [4] 96%
inactive: inhibition [2] 6% | inhibition [3] -1% | outcome [5] | outcome [6] | outcome [7] | outcome [8]

Cc1nc(Nc2ccc(F)cc2)nc(N2CCc3ccccc3C2C)c1CO (stereo not given)
active: growth inhibition [1] 95% | growth inhibition [4] 101%
inactive: inhibition [2] -9% | inhibition [3] -4% | outcome [5] | outcome [6] | outcome [7] | outcome [8]

Fc1cccc(COc2ccc(Nc3ncnc4sc(C#C[C@H]5CC[C@H](CN6CCOCC6)N5)cc34)cc2Cl)c1
inactive: growth inhibition [1] 23% | inhibition [2] 16% | inhibition [3] -10% | outcome [5] | outcome [6] | outcome [7] | outcome [8]
active: growth inhibition [4] 92%

Cc1ccccc1C1CCN(C2CCC(NC(=O)/C=C/c3cccc(Cl)c3F)CC2)CC1 (stereo not given)
inactive: growth inhibition [1] 37% | inhibition [3] 4% | outcome [5] | outcome [6] | outcome [7] | outcome [8]
active: inhibition [2] 87% | growth inhibition [4] 101%

Cc1ccn2c(C(=O)N3CCN(c4cccc5c4nc(-c4ccoc4)n5Cc4ccccn4)CC3)c(C)nc2c1
active: growth inhibition [1] 99% | growth inhibition [4] 98%
inactive: inhibition [2] 2% | inhibition [3] -1% | outcome [5] | outcome [6] | outcome [7] | outcome [8]

CCN1CCN(c2cc(C)c3cc(NC(=O)c4ccc(Br)o4)ccc3n2)CC1
active: growth inhibition [4] 98%
inactive: growth inhibition [1] 13% | inhibition [2] -8% | inhibition [3] -7% | outcome [5] | outcome [6] | outcome [7] | outcome [8]

CCOc1ccc(NC(=O)c2cccc(CN3CCCN(Cc4cccc(O)c4)CC3)c2)cc1
active: growth inhibition [4] 95%
inactive: growth inhibition [1] 23% | inhibition [2] 22% | inhibition [3] 0% | outcome [5] | outcome [6] | outcome [7] | outcome [8]

CCCCOC(=O)c1ccc(NC(=O)Nc2ccc(Cn3ncc(N4CCCNCC4)c(Cl)c3=O)cc2)cc1
active: growth inhibition [1] 74% | growth inhibition [4] 92%
inactive: inhibition [2] 2% | inhibition [3] 2% | outcome [5] | outcome [6] | outcome [7] | outcome [8]

Cc1ccc(O)cc1Nc1ccnc2cc(-c3csc(CN4CCN(C)CC4)n3)ccc12
active: growth inhibition [1] 77% | growth inhibition [4] 100%
inactive: inhibition [2] 6% | inhibition [3] -4% | outcome [5] | outcome [6] | outcome [7] | outcome [8]

CCOc1cc(C(=O)NCc2cc(Cl)cc(Cl)c2)ccc1-c1nc2ccc(Cl)cc2[nH]1
active: growth inhibition [4] 101%
inactive: growth inhibition [1] 5% | inhibition [2] 1% | inhibition [3] -3% | outcome [5] | outcome [6] | outcome [7] | outcome [8]

C[C@@H]1CN(c2cnn(C/C=C/c3ccc(NC(=O)c4ccc5nonc5c4)cc3)c(=O)c2Cl)C[C@H](C)N1
active: inhibition [2] 71% | growth inhibition [4] 94%
inactive: growth inhibition [1] 35% | inhibition [3] -3% | outcome [5] | outcome [6] | outcome [7] | outcome [8]

CCCN(CC)CCOC(=O)c1ccccc1
active: growth inhibition [4] 99%
inactive: growth inhibition [1] 1% | inhibition [2] 2% | inhibition [3] -4% | outcome [5] | outcome [6] | outcome [7] | outcome [8]

Cc1cccc2[nH]c(-c3cccc(-c4ccc(CNCc5ccccc5)cc4)c3)nc12
inactive: inhibition [2] 33% | inhibition [3] -3% | outcome [5] | outcome [6] | outcome [7] | outcome [8]
active: growth inhibition [1] 100% | growth inhibition [4] 99%

COc1ccc2nccc([C@@H](O)CN3[C@@H]4CC[C@H]3CC(NCc3ccc5c(n3)NC(=O)CS5)C4)c2n1 (stereo not given in full)
inactive: growth inhibition [1] 11% | inhibition [2] -1% | inhibition [3] 4% | outcome [5] | outcome [6] | outcome [7] | outcome [8]
active: growth inhibition [4] 99%

CN1CCN(C(C(=O)NCc2cc(Cl)cc(Cl)c2)c2ccc(NC(=O)Nc3ccccc3)cc2)CC1 (stereo not given)
active: growth inhibition [4] 98%
inactive: growth inhibition [1] 43% | inhibition [2] 23% | inhibition [3] -5% | outcome [5] | outcome [6] | outcome [7] | outcome [8]

COc1ccc(CCNCCCCCCNCCc2ccc(OC)c(OC)c2Cl)c(Cl)c1OC
active: growth inhibition [4] 96%
inactive: growth inhibition [1] -2% | inhibition [2] 19% | inhibition [3] 1% | outcome [5] | outcome [6] | outcome [7] | outcome [8]

COc1ccc(CN(C)C(=O)CCNS(=O)(=O)c2ccc3c(c2)OCCCO3)cc1F
active: growth inhibition [1] 94% | growth inhibition [4] 96%
inactive: inhibition [2] 9% | inhibition [3] 0% | outcome [5] | outcome [6] | outcome [7] | outcome [8]

Nc1c2c(nc3ccc(NC(=O)c4ccc([N+](=O)[O-])cc4)cc13)CCCC2
inactive: inhibition [2] 19% | inhibition [3] 0% | outcome [5] | outcome [6] | outcome [7] | outcome [8]
active: growth inhibition [1] 72% | growth inhibition [4] 102%

COc1cc2nccc(Nc3ccc(OCc4ccc(NC(C)=O)cc4)cc3)c2cc1OC
inactive: inhibition [2] 24% | inhibition [3] 3% | outcome [5] | outcome [6] | outcome [7] | outcome [8]
active: growth inhibition [1] 95% | growth inhibition [4] 101%

CCCCCCCCc1c(C)[nH]c(C)c(Br)c1=O
active: growth inhibition [1] 92% | growth inhibition [4] 96%
inactive: inhibition [2] -5% | inhibition [3] 7% | outcome [5] | outcome [6] | outcome [7] | outcome [8]

COc1ccc(CCNc2nc(NCc3ccccc3)c3cc(OC)c(OC)cc3n2)cc1OC
inactive: inhibition [2] 46% | inhibition [3] 0% | outcome [5] | outcome [6] | outcome [7] | outcome [8]
active: growth inhibition [1] 91% | growth inhibition [4] 100%

Cc1noc(C)c1CN1CCCN(c2ccc3c(c2)CCN(Cc2ccc(-c4ncc[nH]4)cc2)CC3)CC1
active: growth inhibition [4] 98%
inactive: growth inhibition [1] 39% | inhibition [2] 1% | inhibition [3] 2% | outcome [5] | outcome [6] | outcome [7] | outcome [8]

Cc1ccc(C(=O)c2oc3ccc4c(C)cc(=O)oc4c3c2C)cc1
inactive: growth inhibition [1] 48% | inhibition [2] -8% | inhibition [3] 1% | outcome [5] | outcome [6] | outcome [7] | outcome [8]
active: growth inhibition [4] 86%

Cc1cccc2[nH]c(-c3ccc(-c4ccc(CN5CCC(C(N)=O)CC5)cc4)s3)nc12
inactive: inhibition [2] 4% | inhibition [3] 8% | outcome [5] | outcome [6] | outcome [7] | outcome [8]
active: growth inhibition [1] 51% | growth inhibition [4] 97%

COc1ccc(-c2nc(NC(=O)Cc3ccc(OC)c(OC)c3)sc2C)cc1
inactive: growth inhibition [1] 22% | inhibition [2] 33% | inhibition [3] -2% | outcome [5] | outcome [6] | outcome [7] | outcome [8]
active: growth inhibition [4] 93%

O=S(=O)(Nc1ccc(CCN2CCC(N3CCCCC3)CC2)cc1)c1ccc(Cl)cc1
active: growth inhibition [4] 101%
inactive: growth inhibition [1] 18% | inhibition [2] 23% | inhibition [3] -1% | outcome [5] | outcome [6] | outcome [7] | outcome [8]

Cc1ccc2nc(C)cc(Nc3ccccc3O)c2c1
inactive: growth inhibition [1] 6% | inhibition [2] 0% | inhibition [3] -3% | outcome [5] | outcome [6] | outcome [7] | outcome [8]
active: growth inhibition [4] 96%

O=C(NCc1ccccc1)Nc1ccc(-c2cccc(-c3nc4ccc(C(F)(F)F)cc4[nH]3)c2)cc1
inactive: growth inhibition [1] 23% | inhibition [3] -1% | outcome [5] | outcome [6] | outcome [7] | outcome [8]
active: inhibition [2] 56% | growth inhibition [4] 97%

Cc1cc(N[C@@H](CC(C)C)C(=O)NCCc2ccccc2)nc(NCCc2ccc(F)cc2)n1
active: growth inhibition [1] 53% | growth inhibition [4] 98%
inactive: inhibition [2] 12% | inhibition [3] -1% | outcome [5] | outcome [6] | outcome [7] | outcome [8]

Cc1cc2nc(-c3ccc(SCC(=O)Nc4ccc5c(c4)OCCO5)nc3)[nH]c2cc1C
inactive: growth inhibition [1] 6% | inhibition [2] 17% | inhibition [3] 9% | outcome [5] | outcome [6] | outcome [7] | outcome [8]
active: growth inhibition [4] 85%

CC(C)c1ccc(-c2noc(SCC(=O)N3CCCCC3C)n2)cc1 (stereo not given)
inactive: inhibition [2] 21% | inhibition [3] 2% | outcome [5] | outcome [6] | outcome [7] | outcome [8]
active: growth inhibition [1] 92% | growth inhibition [4] 92%

O=C(Cc1ccsc1)NCC(c1ccccc1Cl)c1c[nH]c2ccccc12 (stereo not given)
inactive: inhibition [2] 0% | inhibition [3] -1% | outcome [5] | outcome [6] | outcome [7] | outcome [8]
active: growth inhibition [1] 71% | growth inhibition [4] 86%

Clc1ncccc1-c1nc(NCCC(c2ccccc2)c2ccccc2)no1
inactive: inhibition [2] 12% | inhibition [3] 3% | outcome [5] | outcome [6] | outcome [7] | outcome [8]
active: growth inhibition [1] 82% | growth inhibition [4] 94%

c1ccc(CCNCc2cccc(-c3ccccc3CNCc3ccc4c(c3)OCO4)c2)nc1
active: growth inhibition [1] 80% | growth inhibition [4] 90%
inactive: inhibition [2] 41% | inhibition [3] -2% | outcome [5] | outcome [6] | outcome [7] | outcome [8]

C=C[C@H]1CN(CCCCCCC)CC[C@H]1CCNc1ccnc2ccc(OC)cc12
inactive: inhibition [3] 7% | outcome [5] | outcome [6] | outcome [7] | outcome [8]
active: growth inhibition [1] 81% | inhibition [2] 99% | growth inhibition [4] 95%

CCCc1ccccc1OCC(O)CN(C1CCCC1)C1CCCC1 (stereo not given)
active: growth inhibition [1] 97% | growth inhibition [4] 97%
inactive: inhibition [2] 49% | inhibition [3] -7% | outcome [5] | outcome [6] | outcome [7] | outcome [8]

CN1CCN(c2cc3c(cc2Cl)CCN3C(=O)Cc2ccc(NC(=O)Nc3cccc4ccccc34)cc2)CC1
active: growth inhibition [4] 92%
inactive: growth inhibition [1] 18% | inhibition [2] 12% | inhibition [3] -11% | outcome [5] | outcome [6] | outcome [7] | outcome [8]

Cc1noc(-c2ccccc2)c1CN1CCCC2(CC(C(=O)NCc3cccc(F)c3F)=NO2)C1 (stereo not given)
inactive: growth inhibition [1] 28% | inhibition [2] -1% | inhibition [3] -1% | outcome [5] | outcome [6] | outcome [7] | outcome [8]
active: growth inhibition [4] 85%

O=C(Nc1cccc(Cl)c1Cl)N1CCc2cc3nccc(N4CCN5CCC[C@H]5C4)c3cc21
inactive: inhibition [2] 9% | inhibition [3] -1% | outcome [5] | outcome [6] | outcome [7] | outcome [8]
active: growth inhibition [1] 100% | growth inhibition [4] 98%
